This passage reports growth results from PubChem BioAssay (NCI).

Test systems include SK-MEL-2 melanoma; EKVX NSCLC; SN12C renal; UO-31 renal; TK-10 renal; ACHN renal; CAKI-1 renal; A498 renal; CCRF-CEM leukemia; MOLT-4 leukemia.
What all share (experiment): NCI-60 one-dose screen, 48 h (100 = growth as untreated, 0 = no growth, -100 = all killed)
What all share (conditions): 10 µM unless noted

About 83,000 compounds went through this panel and 20% of them were active in at least one assay; those are over-represented in the sample as a whole.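 Testing used 96-well plates and a 48-hour single-concentration exposure. Example: -40 means 40% of the starting cells died.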 Unmarked numbers belong to inactive results. Activity calls are given as the source filed them. The calls were made as follows: active = growth percent below 10; inactive = the rest.

Take `O=C1OCC2=C1C(c1cccc(F)c1)c1cc3c(cc1N2CCO)OCO3` (stereo not given): the growth in the test on SK-MEL-2 melanoma was 26%; in the test on EKVX NSCLC, 46.1%; in the test on SN12C renal, 48.3%; with UO-31 renal, 36.9%; in the test on TK-10 renal it was 52.3%; with ACHN renal, 34.5%. The growth with CAKI-1 renal was 23.8%; in the test with A498 renal, 3.08% (active); in the test with CCRF-CEM leukemia, 7.3% (active); in the test with MOLT-4 leukemia, 25.6%.
For the molecule `O=C(/C=C/C12c3ccccc3C(c3ccccc31)C1C(=O)NC(=O)C12)c1ccccn1` (stereo not given), the growth in the test on SK-MEL-2 melanoma was 7.36% (active); with EKVX NSCLC, 19.6%; in the test with SN12C renal, 17.2%; with UO-31 renal, 6.89% (active); in the test with TK-10 renal, 7.71% (active); in the test with ACHN renal, 1.3% (active). In addition, the growth is 16.9% with CAKI-1 renal, -3.11% (active) in the test with A498 renal, -16.1% (active) with CCRF-CEM leukemia and -2.05% (active) in the test on MOLT-4 leukemia.
`C=CCn1c(SCC(=O)Nc2ccc(C(=O)/C=C/c3ccc(OC)cc3)cc2)nnc1-c1ccccc1`: the growth is 82.4% with SK-MEL-2 melanoma; 88.4% in the test on EKVX NSCLC; 89.2% in the test with SN12C renal; 69.4% in the test on UO-31 renal; 98% with TK-10 renal; 92.5% in the test with ACHN renal. For the same molecule, the growth in the test on CAKI-1 renal was 93.1%; in the test with A498 renal it was 97.3%; with CCRF-CEM leukemia it was 84.5%; in the test with MOLT-4 leukemia it was 61.1%.
Regarding `CC[C@H](C)[C@H](NC(=O)[C@H](CCCNC(=N)N)NC(=O)[C@H](Cc1c[nH]c2ccccc12)NC(=O)[C@@H](NC(=O)[C@H](CCCCN)NC(=O)[C@H](CCCCN)NC(=O)[C@@H](NC(=O)[C@@H](NC(=O)[C@@H](NC(=O)[C@H](CCCCN)NC(=O)[C@H](Cc1ccccc1)NC(=O)[C@H](CCCCN)NC(=O)[C@H](CCCCN)NC(=O)[C@H](Cc1ccccc1)NC(=O)[C@@H](NC(=O)[C@@H](N)CCCCN)[C@@H](C)CC)[C@@H](C)O)[C@@H](C)CC)[C@@H](C)CC)C(C)C)C(=O)N[C@@H](Cc1ccccc1)C(=O)NCC(=O)N[C@@H](CCCNC(=N)N)C(=O)N[C@@H](Cc1ccccc1)C(N)=O`, the growth in the test with SK-MEL-2 melanoma was -37.5% (active); with EKVX NSCLC it was -71% (active); with SN12C renal, -56.1% (active); in the test on UO-31 renal, -68.2% (active); with TK-10 renal, -69.4% (active); in the test with ACHN renal, -54.7% (active). Also, the growth is -52.2% (active) with CAKI-1 renal, -40.9% (active) with A498 renal, 17.6% in the test on CCRF-CEM leukemia and 29% with MOLT-4 leukemia.
Consider `CCCCCCCCCCCCCCCCCCOc1ccccc1CC(=O)OCC[N+]1(C)CCOCC1`, for which the growth in the test on SK-MEL-2 melanoma was 91.5%; in the test on EKVX NSCLC it was 86.7%; in the test on SN12C renal, 31.4%; with UO-31 renal it was 67.9%; in the test with TK-10 renal, 43.5%; in the test with ACHN renal, 89.6%. Also, the growth in the test on CAKI-1 renal was 49.1%; with A498 renal it was 64.1%; with CCRF-CEM leukemia it was 30.1%; in the test on MOLT-4 leukemia, 46.9%.
As to `COc1ccc(-c2cc(C(=O)N3N=C(c4ccc(N)cc4)CC3c3ccccc3)c3ccccc3n2)cc1` (stereo not given), the growth was 39.8% with SK-MEL-2 melanoma; 70.8% with EKVX NSCLC; 51.7% with SN12C renal; 45.5% in the test on UO-31 renal; 58.4% with TK-10 renal; 37.6% with ACHN renal. The growth in the test with CAKI-1 renal was 24.5%; with A498 renal it was 29.1%; with CCRF-CEM leukemia, 25.6%; in the test with MOLT-4 leukemia it was 35.2%.
For the molecule `Cc1ncc(C(=O)Nc2ccc(CN3CCN(C)CC3)c(C(F)(F)F)c2)cc1C#Cc1cnc(N)c2cnccc12`, the growth with SK-MEL-2 melanoma is -85.3% (active); in the test with EKVX NSCLC, 21.5%; in the test on SN12C renal it was 11.7%; in the test on UO-31 renal, -30.1% (active); in the test on TK-10 renal, -22.6% (active); in the test on ACHN renal, -21.6% (active). Besides, the growth was -91.5% (active) in the test on CAKI-1 renal, -90.5% (active) in the test on A498 renal, 10.3% in the test with CCRF-CEM leukemia and 13% in the test on MOLT-4 leukemia.
Turning to `CC12CCC(/C(=C/NNc3ccc([N+](=O)[O-])cc3[N+](=O)[O-])C1=O)C2(C)C` (stereo not given), the growth in the test with SK-MEL-2 melanoma was 38.4%; in the test with EKVX NSCLC it was 90.8%; with SN12C renal, 73.1%; with UO-31 renal, 55.2%; in the test with TK-10 renal it was 96.8%; with ACHN renal, 34.3%. For the same molecule, the growth was 46.8% with CAKI-1 renal, 88.5% with A498 renal, 47.4% in the test on CCRF-CEM leukemia and 41.3% in the test on MOLT-4 leukemia.
For the molecule `CCCNc1nc2ccccc2c2c(=O)c3cccc(Cl)c3sc12`, the growth in the test on SK-MEL-2 melanoma is 102%; with EKVX NSCLC, 85.1%; in the test with SN12C renal it was 105%; in the test with UO-31 renal it was 66.9%; in the test with TK-10 renal, 129%; in the test with ACHN renal, 92.7%. Also, the growth is 71.7% with CAKI-1 renal, 124% with A498 renal, 92.2% with CCRF-CEM leukemia and 93.9% in the test with MOLT-4 leukemia.
Consider `Fc1ccc(COc2ccc(Nc3ncnc4sc5c(c34)CCCC5)cc2)cc1`, for which the growth with SK-MEL-2 melanoma is 84.4%; in the test with EKVX NSCLC it was 94.3%; in the test on SN12C renal, 81.1%; with UO-31 renal, 78.5%; with TK-10 renal it was 84%; with ACHN renal it was 95.2%. For the same molecule, the growth was 99.6% in the test with CAKI-1 renal, 86.2% in the test with A498 renal, 97.6% in the test with CCRF-CEM leukemia and 87.4% in the test on MOLT-4 leukemia.
